Assay outcomes (PubChem)
Vif inh = blocks HIV Vif function. HEK293T cells, Vif self-association by quenched fluorescence, imaging, 24 h. AID 602346. 340,000 tested, 0.35% active. inhibition, % at 7.49 µM; in the data active = inhibition above about 50%, passing the limit was not always enough; inconclusive = no clear call, values can overlap the other calls; inactive = below about 31%
A1 inh = inhibitors of the anti-apoptotic protein A1, read as caspase activation; MEF A1-2A-BIM cells, Caspase-Glo 3/7 luminescence, 3 h; percent of clofoctol response, vehicle zero; caspase activation, % (no concentration beside the values); 330,000 tested, 0.066% active;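 active = over half of replicate activation scores above 10%, or exactly half above 10 with the replicate mean above 10; inconclusive = replicate mean below 10 yet half the replicates above 10; inactive = over half of replicates below 10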
GSIS activator = GLuc luminescence reporter in INS-1E cells, primary screen for activators of glucose-dependent secretion of insulin; INS-1E GLuc reporter insulin secretion, 2-3 h; activation, % at 16.6 µM; 370,000 tested, 0.61% active; AID 743287;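 active = lowest replicate activation of at least 40%, so every replicate reaches that level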
dFosB act-1 = mouse delta FosB homodimer activation | activation, % at 25 µM | purified delta FosB, TAMRA-CDK5 oligo fluorescence polarization; percent of positive-control signal above neutral wells | 340,000 tested, 0.99% active;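 active = mean activation above about 17%, with every replicate also reaching it, limit read from the data, passing the limit was not always enough; inconclusive = only one of the two conditions met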
Target sequence (P13346 whole entry, looked up): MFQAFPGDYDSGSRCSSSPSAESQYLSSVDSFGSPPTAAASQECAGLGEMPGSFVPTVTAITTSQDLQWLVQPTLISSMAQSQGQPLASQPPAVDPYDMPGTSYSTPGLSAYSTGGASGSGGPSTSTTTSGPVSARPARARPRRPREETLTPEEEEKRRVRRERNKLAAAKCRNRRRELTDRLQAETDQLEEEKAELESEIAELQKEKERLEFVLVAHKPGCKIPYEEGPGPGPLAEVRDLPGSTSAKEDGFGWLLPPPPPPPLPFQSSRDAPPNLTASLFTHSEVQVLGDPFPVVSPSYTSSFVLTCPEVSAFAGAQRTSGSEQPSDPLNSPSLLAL
Neddyl block = blocks human cullin neddylation; TR-FRET cullin neddylation, biochemical; P61081+Q13564; 360,000 tested, 0.58% active; inhibition, % at 25 µM; in the data active = inhibition above about 36%
dFosB act-2 = delta FosB (mouse) homodimer activation; 2,400 tested, under 10 active; shares compounds with dFosB act-1; AID 588690; activation, % at 24.9 µM; purified delta FosB, TAMRA-CDK5 oligo fluorescence polarization; normalised: neutral wells 0, positive control 100;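 active = highest replicate activation at or above 34% and every replicate reaching that threshold; inconclusive = meets only one of the two criteria; inactive = meets neither criterion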;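 also: higher polarization means more probe DNA bound by delta FosB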
Of the large screens only hits and unclear results are named; the others gave an inactive call (follow-up assays come after a bar, where shown); ! = a repeat was not active. Shown are actives, neighbours in structure and some others; about 1.9% of the full set was active somewhere.

O=C(CSc1ncnc2c1oc1ccccc12)Nc1nc2ccccc2s1	dFosB act-1 33 | dFosB act-2 inactive
O=C(Nc1ccc(CN2CCOCC2)cc1)c1ccc(-c2cccc([N+](=O)[O-])c2)o1	dFosB act-1 17 | dFosB act-2 inactive
NS(=O)(=O)c1ccc(CCNC(=O)C2CCC(Cn3c(=S)[nH]c4ccccc4c3=O)CC2)cc1 (stereo not drawn)	dFosB act-1 18 | dFosB act-2 inactive
COc1cc2[nH]c(=O)n(CCC(=O)N3CCC(N4CCCCC4)CC3)c(=O)c2cc1OC	none
COc1ccc2cc3[n+](cc2c1OC)CCc1cc2c(cc1-3)OCO2	dFosB act-1 36! | dFosB act-2 inactive
COc1cccc(CNC(=O)COC(=O)c2c(NC(C)=O)sc(C)c2C)c1	none
COc1ccc(-c2cc(C(=O)N3CCCCCC3)c3ccccc3n2)cc1OC	none (not shown: A1 inh, dFosB act-1, Neddyl block)
O=C(NCCN1CCCC1)c1cc2c(c(-c3cccc(C4=CCCC4)c3)n1)[C@@H](CCO)N(CC1CC1)C2	none (no result: Vif inh, A1 inh, dFosB act-1, Neddyl block)
O=C(Nc1cccc(Cl)c1)Nc1nc(-c2ccccc2)cs1	none
CCOC(=O)c1sc(NC(=O)Nc2ccc(Cl)cc2)cc1C	dFosB act-1 24 (no result: GSIS activator) | dFosB act-2 inactive
COc1ccc(-c2cc(-c3cccs3)c(C#N)c(SCC(=O)NCc3ccco3)n2)cc1	Vif inh 52, dFosB act-1 47 (no result: GSIS activator) | dFosB act-2 inactive
CCc1cccc(OCC2Cn3c(nc4c3c(=O)[nH]c(=O)n4C)O2)c1 (stereo not drawn)	dFosB act-1 20 | dFosB act-2 inactive
COc1ccccc1-c1cnc2c(c1)C(=O)N([C@H](C)CO)C[C@@H](C)[C@@H](CN(C)Cc1cncnc1)O2	none (no result: Vif inh, A1 inh, dFosB act-1, Neddyl block)
O=C(C[C@@H]1CC[C@@H]2[C@H](COC[C@@H](O)CN2C(=O)Nc2ccc(F)cc2)O1)NCCc1ccccc1	none (no result: Vif inh, A1 inh, dFosB act-1, Neddyl block)
CS(=O)(=O)N1C[C@@H]2C(c3ccc(Br)cc3)[C@H](C1)N2CC(F)(F)F (stereo partly drawn)	none (no result: Vif inh, A1 inh, dFosB act-1, Neddyl block)
Cc1oc2cc(O)ccc2c(=O)c1Oc1ccc(F)cc1	dFosB act-1 19 (not shown: Neddyl block) | dFosB act-2 inactive
Cc1ccc(NC(=O)Cn2nnc(-c3ccc4c(c3)OCO4)n2)cc1F	dFosB act-1 23 | dFosB act-2 inactive
Cc1cn(-c2cc(NC(=O)c3ccc(C)c(NC(=O)c4cccc(-c5cn[nH]c(=O)c5)c4)c3)cc(C(F)(F)F)c2)cn1	dFosB act-1 41 (no result: GSIS activator) | dFosB act-2 inactive
COc1ccc2cc3c(N)nn(C(=O)c4cccc(F)c4)c3nc2c1	dFosB act-1 51 | dFosB act-2 inactive
O=C(N/N=C/c1ccc2c(c1)OCO2)c1cccc(NC(=O)c2ccccc2Cl)c1	dFosB act-1 21 | dFosB act-2 inactive
CCN1CCN(c2cc(N3CCc4ccccc4C3)c(F)cc2[N+](=O)[O-])CC1	dFosB act-1 19 | dFosB act-2 inactive
Cc1ccc(/C=N\NC(=O)c2cc(OCC(F)(F)F)ccc2OCC(F)(F)F)cc1	Vif inh inconclusive (no result: GSIS activator)
O=C(Nc1nnc(Cc2ccc(F)cc2)s1)Nc1ccccc1F	dFosB act-1 27 (no result: GSIS activator) | dFosB act-2 inactive
CCc1nc(SCC(=O)O)c2c3c(sc2n1)COC(C)(C)C3	none (no result: Vif inh)
COC(=O)c1c(C)[nH]c(C(=O)COc2ccc3ccc(=O)oc3c2)c1C	Vif inh inconclusive
O=C(Oc1cc(Cl)ccc1Cl)C1=CC=CN2CCS(=O)(=O)N=C12	none
O=C(N/N=C/c1ccc2c(c1)OCO2)c1ccc(NC(=O)c2ccccc2Cl)cc1	dFosB act-1 23 | dFosB act-2 inactive
Cc1csc(NC(=O)CSc2nsc(SCC(=O)Nc3nc(C)cs3)c2C#N)n1	dFosB act-1 25 (no result: GSIS activator) | dFosB act-2 inactive
CCNC(=O)Nc1ccc2c(c1)C(=O)N(C)[C@H]1CC[C@H](CC(=O)NCCOC)O[C@@H]1CO2	none (no result: Vif inh, A1 inh, dFosB act-1, Neddyl block)
C/C=C/c1ccc2c(c1)O[C@H](CN(C)C(=O)c1ccccn1)[C@H](C)CN([C@@H](C)CO)S2(=O)=O	none (no result: Vif inh, A1 inh, dFosB act-1, Neddyl block)
CCOc1cc(/C=C2/NC(=O)N(CC(=O)Nc3cccc(C)c3)C2=O)ccc1O	dFosB act-1 19 (no result: GSIS activator) | dFosB act-2 inactive
COc1ccc(S(=O)(=O)N2N=C(C)Oc3ccccc3C2=O)cc1	none (no result: GSIS activator)
CO[C@@H]1CN(C)C(=O)c2cc(NC(=O)Nc3ccccc3F)ccc2OC[C@@H](C)N(CC2CC2)C[C@H]1C	none (no result: Vif inh, A1 inh, dFosB act-1, Neddyl block)
CCOc1ccc(NC(=S)NC(=O)/C=C/c2ccc(C)cc2)c([N+](=O)[O-])c1	A1 inh 17, dFosB act-1 39 (no result: GSIS activator) | dFosB act-2 inactive
CO[C@@H]1CN(C)C(=O)c2ccc(NC(=O)C3CCCCC3)cc2OC[C@H](C)NC[C@H]1C	none (no result: Vif inh, A1 inh, dFosB act-1, Neddyl block)
CCCN(C)C[C@@H]1Oc2cc(C#CCOC)ccc2S(=O)(=O)N([C@@H](C)CO)C[C@@H]1C	none (no result: Vif inh, A1 inh, dFosB act-1, Neddyl block)
COc1ccc(CN(C)C[C@H]2Oc3c(NC(=O)c4cc(C)nn4C)cccc3C(=O)N([C@H](C)CO)C[C@@H]2C)cc1	none (no result: Vif inh, A1 inh, dFosB act-1, Neddyl block)
Cc1c(OC(C)C(=O)NCc2ccncc2)ccc2c3c(c(=O)oc12)CCCC3 (stereo not drawn)	none (not shown: Neddyl block)
COc1cc2ccccc2cc1C(=O)N(CCN(C)C)c1nc2c(F)cc(F)cc2s1	dFosB act-1 35 | dFosB act-2 inactive
C[C@@H]1CN([C@@H](C)CO)C(=O)c2cc(-c3ccncc3)cnc2O[C@@H]1CN(C)C(=O)c1ccc(F)cc1	none (no result: Vif inh, A1 inh, dFosB act-1, Neddyl block)
COc1ccc2c3c(n(C)c2c1)[C@H](CO)N(Cc1ccncc1)CC31CN(C(=O)C2CCCC2)C1	none (no result: Vif inh, A1 inh, dFosB act-1, Neddyl block)
O=C(Nc1ccccc1F)c1ccc(-c2cccc([N+](=O)[O-])c2)o1	none
COc1cccc(N/C=C/C(=O)c2ccc(Cl)cc2)c1	none
Cc1cccc2cc(C#N)c(N3CCN(C)CC3)nc12	none
Cc1ccc2c(COC(=O)CNC(=O)c3ccccc3)cc(=O)oc2c1	none (no result: GSIS activator)
Cc1cccc(CSc2nc3ccncc3n2CC(=O)Nc2cc(C)cc(C)c2)c1	dFosB act-1 33 (no result: Vif inh) | dFosB act-2 inactive
CCS(=O)(=O)Nc1ccc(-c2nnc(SCC(=O)c3ccc(NC(C)=O)c(OC)c3)o2)cc1	dFosB act-1 34 (no result: GSIS activator) | dFosB act-2 inactive
O=C(Nc1ccccc1-c1nc2ccccc2[nH]1)c1ccc(N2C(=O)CCC2=O)cc1	none
O=C(Nc1ccc(F)cc1)C1CCN(c2ncnc3c2nc2n3CCCCC2)CC1	dFosB act-1 48 | dFosB act-2 inactive
C[C@@H]1CN([C@H](C)CO)C(=O)c2cc(NC(=O)Cc3cn(C)c4ccccc34)ccc2O[C@H]1CN(C)C(=O)NC1CCCCC1	none (no result: Vif inh, A1 inh, dFosB act-1, Neddyl block)
COc1ccc(/C=C2/SC(=O)N(CCC(=O)Nc3ccc(S(=O)(=O)Nc4nccs4)cc3)C2=O)cc1	dFosB act-1 inconclusive
O=C(COC(=O)/C=C/c1cccc(F)c1)Nc1cccc(S(=O)(=O)NC2=NCCCCC2)c1	none
